# Measured values from the supplement of paper PMC10127200.
# Counter-ions that a name gives are not always drawn.
# Key:
# Experiment in all cases: Euclidean distance of Cell Painting phenotypic profile (signed KS, 77 features) to DMSO centroid (dimensionless distance); 5 or 10 uM (library dependent); higher = stronger phenotypic change vs DMSO (phenoactivity)
# Conditions in all cases: 48 h
# [1] = system: 786-O
# Summary of the method: (§1)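 Library compounds were applied at 10 or 5 uM, depending on the library, with 0.1% DMSO final, for 48 h to five cancer lines and a healthy fibroblast line. After staining, cells were imaged confocally at 20X across 9 fields per well, and Harmony extracted 77 features, each scored as a signed Kolmogorov-Smirnov statistic against vehicle wells on the same plate. Phenoactivity is the Euclidean distance between each profile and the median vehicle profile, with profiles first plate-position corrected, correlation-weighted and averaged over replicates at the top dose.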
# [2] = system: A549
# Summary of the method: as §1
# [3] = system: DU145
# Summary of the method: as §1
# [4] = system: FB
# Summary of the method: as §1
# [5] = system: HEPG2
# Summary of the method: as §1
# [6] = system: OVCAR4
# Summary of the method: as §1
SMILES,Euclidean distance [1],Euclidean distance [2],Euclidean distance [3],Euclidean distance [4],Euclidean distance [5],Euclidean distance [6]
COc1cc(C(=O)OCCCCNC(=N)N)cc(OC)c1O [Leonurine],1.19,0.869,0.698,1.29,0.641,0.953
OCCN1CCN(CCCN2c3ccccc3Sc3ccc(C(F)(F)F)cc32)CC1 [Fluphenazine dihydrochloride],1.98,2.27,1.87,2.76,2.66,1.77
Nc1nc(/C(=C/CC(=O)O)C(=O)N[C@@H]2C(=O)N3C(C(=O)O)=CCS[C@H]23)cs1 [Ceftibuten dihydrate],1.22,0.568,1.24,1.2,1.17,0.987
Cc1cc2c(cc1S(N)(=O)=O)S(=O)(=O)CCC2 [Meticrane],0.951,0.864,2.26,0.946,1.17,0.99
O=C(O)c1cccc(-c2noc(-c3ccccc3F)n2)c1 [Ataluren (PTC124)],1.05,0.791,1.17,1.13,0.816,1.51
O=C(O)c1ccc(N2C(=O)/C(=C\c3ccc(-c4ccc([N+](=O)[O-])cc4)o3)C=C2c2ccccc2)cc1,0.841,1.23,0.74,0.72,1.83,0.995
C[C@H](CS)C(=O)N1CCC[C@H]1C(=O)O [Captopril],1.01,1.13,0.669,0.971,2.08,0.714
CCCCCCCCN=c1ccn(CCCCCCCCCCn2ccc(=NCCCCCCCC)cc2)cc1 [Octenidine Dihydrochloride],6.46,4.73,6.38,6.45,4.62,6.71
Cc1cc(Cn2cnc3c2CC(C(=O)O)N(C(=O)C(c2ccccc2)c2ccccc2)C3)ccc1N(C)C (stereo not drawn),0.67,1.03,1.03,1.08,0.529,0.828
O=C(Nc1nc(-c2cc(Cl)cs2)c(N2CCN(C3CCCCC3)CC2)s1)c1cnc(N2CCC(C(=O)O)CC2)c(Cl)c1 [Avatrombopag],1.81,0.802,1.84,0.858,1.41,1.05
COC(=O)Nc1nc2cc(C(=O)c3cccs3)ccc2[nH]1 [Nocodazole],2.96,2.51,3.43,2.56,2.58,3.08
Cc1cc(Nc2cc(CN3CCOCC3)c3nc(C)c(Cc4ccc(Cl)cc4F)n3n2)n[nH]1,3.25,3.37,2.63,1.71,2.95,3.19
Nc1[nH]cnc2ncnc1-2 [Adenine sulfate],1.69,0.409,1.17,0.763,0.765,0.878
c1cn2cc(-c3ccc4cn[nH]c4c3)nc(Nc3ccc(N4CCOCC4)cc3)c2n1 [Entospletinib (GS-9973)],2.51,2.15,2.1,0.923,0.994,1.42
O=C(O)c1cccnc1Nc1cccc(C(F)(F)F)c1 [Niflumic acid],0.923,1.01,1.02,1.24,1.19,1.26
CC1=NN(c2ccc(C)c(C)c2)C(=O)/C1=N\Nc1cccc(-c2cccc(C(=O)O)c2)c1O [Eltrombopag Olamine],1.58,1.04,1.13,2.4,1.69,1.49
CNC(=O)Nc1ccc(-c2nc(N3CC4CCC(C3)O4)c3cnn(C4CCC5(CC4)OCCO5)c3n2)cc1,4.15,3.37,2.25,4.69,3.38,4.35
COc1ccc(Cl)cc1C(=O)NCCc1ccc(S(=O)(=O)NC(=O)NC2CCCCC2)cc1 [Glyburide],1.1,0.731,1.49,1.27,2.08,1.32
CCCCNc1cc(C(=O)O)cc(S(N)(=O)=O)c1Oc1ccccc1 [Bumetanide],1.24,1.15,1.04,1.5,1.38,1.64
CC(=O)O[C@]1(C(C)=O)CC[C@H]2[C@@H]3C[C@H](C)C4=CC(=O)CC[C@]4(C)[C@H]3CC[C@@]21C [Medroxyprogesterone acetate],1.02,1.4,1.65,1.31,1,1.06
N[C@@H](Cc1c[nH]c2ccc(O)cc12)C(=O)O [5-hydroxytryptophan (5-HTP)],1.11,0.965,0.903,0.927,0.404,0.744
CC(C)(O)c1ccccc1CC[C@@H](SCC1(CC(=O)O)CC1)c1cccc(/C=C/c2ccc3ccc(Cl)cc3n2)c1 [Montelukast Sodium],0.941,0.527,0.759,0.512,0.526,0.733
CC(=O)OCC(=O)[C@@]1(O)CC[C@H]2[C@@H]3CCC4=CC(=O)CC[C@]4(C)[C@H]3[C@@H](O)C[C@@]21C [Hydrocortisone acetate],1.17,2.28,1.4,1.96,1.05,1.41
Cn1ncc(Cl)c1-c1cc(C(=O)N[C@H](CN)Cc2ccc(F)c(F)c2)oc1Cl,3.04,2.27,3.3,3.69,2.27,2.44

SMILES,Euclidean distance [1],Euclidean distance [2],Euclidean distance [3],Euclidean distance [4],Euclidean distance [5],Euclidean distance [6]
COc1ccc2cc([C@H](C)C(=O)O)ccc2c1 [Naproxen Sodium],1.02,0.936,0.948,0.856,0.593,0.977
C=C1[C@H](CO)[C@@H](O)C[C@@H]1n1cnc2c(=O)[nH]c(N)nc21 [Entecavir],1.46,1.16,1.05,1.14,1.35,1.15
C[N+](C)(C)CCO.[Cl-] [Choline Chloride],0.795,0.549,0.73,0.801,0.682,1.46
N[C@@H]1c2cccnc2[C@H](OC(=O)N2CCC(n3c(=O)[nH]c4ncccc43)CC2)CC[C@H]1c1cccc(F)c1F,1.04,0.68,0.986,1.29,0.768,1.31
CCCCNC(=O)NS(=O)(=O)c1ccc(C)cc1 [Tolbutamide],1.41,0.625,0.836,0.823,0.337,0.856
Cc1cn(-c2cc(NC(=O)c3ccc(C)c(Nc4nccc(-c5cccnc5)n4)c3)cc(C(F)(F)F)c2)cn1 [Nilotinib hydrochloride],2.28,4.11,3.01,1.85,3.37,3.14
NC(=O)c1cnc(N[C@@H]2CCCC[C@@H]2N)nc1Nc1cccc(-n2nccn2)c1,1.35,2.72,1.89,2.25,2.24,2.83
CCN1C[C@H](C)n2c(c(O)c3c(=O)n(Cc4ccc(F)c(Cl)c4)nc(C(=O)NC)c32)C1=O,1.08,0.61,1.05,0.927,0.645,1
Nc1nc(CC(=O)Nc2ccc(CCNC[C@H](O)c3ccccc3)cc2)cs1 [Mirabegron],0.989,1.17,1.1,1.21,0.802,1.68
CC(C)(Oc1ccc(C(=O)c2ccc(Cl)cc2)cc1)C(=O)O [Fenofibric acid],0.559,1.24,0.978,1.59,0.698,0.976
C[C@H](CCC(=O)O)[C@H]1CC[C@H]2[C@@H]3[C@H](O)C[C@@H]4C[C@H](O)CC[C@]4(C)[C@H]3C[C@H](O)[C@]12C [Cholic acid],1.14,0.83,0.953,0.727,0.875,1.12
COc1ccc(C[C@H](N)C(=O)N[C@H]2[C@@H](O)[C@H](n3cnc4c(N(C)C)ncnc43)O[C@@H]2CO)cc1 [Puromycin 2HCl],6.42,3.8,4.87,6.23,4.76,6
NC[C@@H]1O[C@H](O[C@H]2[C@@H](O)[C@H](O[C@@H]3[C@@H](O)[C@H](N)C[C@H](N)[C@H]3O[C@H]3O[C@H](CO)[C@@H](O)[C@H](O)[C@H]3N)O[C@@H]2CO)[C@H](N)[C@@H](O)[C@@H]1O [Paromomycin Sulfate],1.05,1.06,0.88,1.2,0.817,1
CCN[C@@H]1C[C@H](N)[C@@H](O[C@H]2OC(CN)=CC[C@H]2N)[C@H](O)[C@H]1O[C@H]1OC[C@](C)(O)[C@H](NC)[C@H]1O [Netilmicin Sulfate],1.12,0.92,1.18,0.946,0.625,0.916
CCCCNc1ccc(C(=O)OCCOCCOCCOCCOCCOCCOCCOCCOCCOC)cc1 [Benzonatate],1.17,1.09,0.781,1.36,0.687,1.37
CCOC(=O)c1ccc(NC2CCCCC2)c(N)c1 [Ferrostatin-1 (Fer-1)],0.915,1.54,1.71,1.18,0.921,1.09
COC(=O)N[C@H](C(=O)N1CCC[C@H]1c1ncc(-c2ccc(-c3ccc(-c4cnc([C@@H]5CCCN5C(=O)[C@@H](NC(=O)OC)C(C)C)[nH]4)cc3)cc2)[nH]1)C(C)C,1.52,1.63,1.12,1,0.904,1.5
CC(C)c1cc(C(=O)N2Cc3ccc(CN4CCN(C)CC4)cc3C2)c(O)cc1O,3.5,2.81,3.91,2.97,2.99,2.89
COc1cc2nccc(Oc3ccc(NC(=O)C4(C(=O)Nc5ccc(F)cc5)CC4)cc3)c2cc1OC,2.21,2.82,1.36,3.32,2.4,3.08
Cc1ccc(C)c(OCCCC(C)(C)C(=O)O)c1 [Gemfibrozil],1.23,0.801,1.51,1.06,1.97,1.02
CN(C)CCC(c1ccc(Cl)cc1)c1ccccn1 (stereo not drawn) [Chlorpheniramine Maleate],1.37,0.807,1.01,1.23,1.4,1.15
CCCCCCNC(=O)n1cc(F)c(=O)[nH]c1=O [Carmofur],2.44,2.89,1.27,2.91,2.49,2.82
CC(=O)Nc1ccc(NC(=S)NC(=O)c2ccc(C(C)(C)C)cc2)cc1 [Tenovin-1],2.16,1.83,0.772,0.753,1.08,1.03
Fc1ccc([C@@H]2CCNC[C@H]2COc2ccc3c(c2)OCO3)cc1 [Paroxetine mesylate],1.64,1.28,1.89,1.62,2.59,1.52
